Records with an inconclusive call do not appear. Activity calls are given as the source filed them. Unless noted, calls follow the shape of the full dose curve.

Assay [1] can be described thus: Primary qHTS for inhibitors of SARS-S pseudo-typed particle cell entry (AID 1479145). Also: nearly all actives have a fitted effect of over 45% in size. Also: potency is read from the fitted curve at half-maximal effect. As to activity change, negative = inhibition: % is scaled to controls: 0 for no effect and ±100 for the full control effect. To be noted: outcome: dose series up to 57.1 µM unless noted. In general terms: qHTS replaces the single test concentration by a dilution series.
A short description of assay [2]: Primary qHTS for inhibitors of MERS-S pseudo-typed particle cell entry (AID 1479149). Also: nearly all actives have a fitted effect of over 60% in size. Also: potency is read from the fitted curve at half-maximal effect. As to activity change, negative = inhibition: % is scaled to controls: 0 for no effect and ±100 for the full control effect. To be noted: outcome: dose series up to 57.1 µM unless noted.
Assay [3] is described as follows: Confirmatory qHTS to identify inhibitors of SARS-CoV-2 cell entry (AID 1645844). Also: potency is read from the fitted curve at half-maximal effect; nearly all actives have a fitted effect of over 45% in size. Summed up:
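Luminescence entry read-out after 48 h: spike-pseudotyped MLV particles (Wuhan-Hu-1, 19-aa C-terminal truncation) added to compound-pretreated (1 h) HEK293-ACE2 cells; Data were normalised to bald PP and spike PP wells.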

Assay [4] in a line: Primary qHTS to identify inhibitors of SARS-CoV-2 cell entry (AID 1645846). Also: nearly all actives have a fitted effect of over 45% in size. To be noted: SARS-CoV-2 pseudovirus cell entry assay, luminescence; activity change, negative = inhibition: at 57.1 µM (top of the series) unless noted. The gist of the method: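 Luminescence readout (Bright-Glo luciferase) 48 h after pseudoparticle addition. HEK293-ACE2 cells, 1500/well; compound pre-incubation 1 h; Normalized to spike PP and bald PP.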

The nature of assay [5]: VSVG counterscreen qHTS to identify inhibitors of SARS-CoV-2 cell entry (AID 1645847). Also: potency is read from the fitted curve at half-maximal effect; nearly all actives have a fitted effect of over 65% in size. The gist of the method: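 HEK293-ACE2 cells (Expi293F stably expressing human ACE2) were pretreated with compound for 1 h at 37 °C, then infected with MLV-based VSV-G pseudotyped particles for 48 h. Luciferase luminescence was normalized to VSV-G PP and bald PP wells.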
The nature of assay [6]: Primary qHTS for Huh7 cytotoxicity: counterscreen for inhibitors of MERS-S pseudotyped particle cell entry (AID 1479147). Also: potency is read from the fitted curve at half-maximal effect. To be noted: outcome: dose series up to 57.1 µM unless noted.
The nature of assay [7]: Primary qHTS for Vero E6 cytotoxicity: counterscreen for inhibitors of SARS-S pseudo-typed particle cell entry (AID 1479150). To be noted: outcome: dose series up to 57.1 µM unless noted.
Assay [8] is described as follows: Cytotoxicity counterscreen for inhibitors of SARS-CoV-2 cell entry (AID 1645845). Also: nearly all actives have a fitted effect of over 50% in size. Conditions: outcome: dose series up to 57.1 µM unless noted. Summed up:
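ATP-content luminescence (ATPLite 1step, 15 min RT) read after 48 h compound exposure of Expi293F cells stably expressing human ACE2; normalized to cells-only wells and media-only wells.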
Background: Counterscreens check selectivity or assay interference.

Assay [9] in a line: NCATS anti-infectives library activity on the primary C. elegans qHTS viability assay (AID 1745855). The gist of the method:
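GFP read-out by 488 nm laser cytometry at day 0, 3 and 7, gated on object perimeter, area and peak intensity, scored viability of PE254-GFP-FLuc worms exposed to compound in S medium with bacterial capsules at 21 °C.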

For assay [10], the target named is Glutathione peroxidase 1 (Homo sapiens) (UniProt P07203). In words: Primary qHTS Assay for Inhibitors of Recombinant Selenoprotein Glutathione Peroxidase 1 (GPX1) (AID 1845191; active = well fitted curve in the direction sought with a large enough effect; an effect the other way counts as inactive or inconclusive; also: nearly all actives have a fitted effect of over 65% in size). Summed up: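 NADPH consumption tracked by fluorescence at 340/450 nm between t=0 and t=15 min, room temperature. Final mix: 10 nM GPX1, 100 nM glutathione reductase, 1 mM GSH, 0.5 mM NADPH, 0.5 mM cumene hydroperoxide, 0.01% BSA; 30 min compound–enzyme preincubation.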

Assay [11] deals with Phospholipid hydroperoxide glutathione peroxidase GPX4 (Homo sapiens) (UniProt P36969). Nature of the assay: Primary qHTS Assay for Inhibitors of Recombinant Selenoprotein Glutathione Peroxidase 4 (GPX4) (AID 1845192; active = well fitted curve in the direction sought with a large enough effect; an effect the other way counts as inactive or inconclusive; also: nearly all actives have a fitted effect of over 65% in size). Summed up: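 NADPH consumption followed by fluorescence at 340/450 nm, t=0 and after 15 min at room temperature. Reaction started with cumene hydroperoxide (0.5 mM final) after 30 min compound–GPX4 preincubation; final 200 nM GPX4, 100 nM GR, 1 mM GSH, 0.5 mM NADPH.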

The target in assay [12] is Cytochrome P450 2C9 (Homo sapiens) (UniProt P11712). In words: qHTS Assay for Inhibitors and Substrates of Cytochrome P450 2C9 (AID 883; active = well fitted curve in the direction sought with a large enough effect; an effect the other way counts as inactive or inconclusive; also: potency is read from the fitted curve at half-maximal effect; nearly all actives have a fitted effect of over 60% in size). Summed up: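 Inhibition of CYP2C9 is scored as loss of luminescence, with 57uM sulphaphenazole defining 100% inhibition. Substrate Luciferin-H is used at 100uM, equal to its KM; enzyme at 10nM in 25mM KPO4, 60 min at 37C with NADPH regeneration.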

For assay [13], the target named is Cytochrome P450 3A4 (Homo sapiens) (UniProt P08684). In words: qHTS Assay for Inhibitors and Substrates of Cytochrome P450 3A4 (AID 884; active = well fitted curve in the direction sought with a large enough effect; an effect the other way counts as inactive or inconclusive; also: potency is read from the fitted curve at half-maximal effect; nearly all actives have a fitted effect of over 50% in size). Summed up:
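Luminescent readout of luciferin produced by CYP3A4 (20 nM) dealkylation of Luciferin-PPXE, 25 uM (its KM). NADPH-driven reaction ran 60 min at RT after 10 min compound preincubation; data scaled to 57 uM ketoconazole as 100% inhibition.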

Assay [14] shares this target. In words: qHTS Assay for Activators of Cytochrome P450 3A4 (AID 885; active = well fitted curve in the direction sought with a large enough effect; an effect the other way counts as inactive or inconclusive; also: nearly all actives have a fitted effect of over 65% in size). The gist of the method:
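Activators are scored by enhanced luminescence from CYP3A4 conversion of luciferin-PPXE (25uM, equal to KM) to luciferin, after 60 min at RT with an NADPH-regenerating system.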

The target of assay [15] is Cytochrome P450 2D6 (Homo sapiens) (UniProt P10635). In words: qHTS Assay for Inhibitors and Substrates of Cytochrome P450 2D6 (AID 891; active = well fitted curve in the direction sought with a large enough effect; an effect the other way counts as inactive or inconclusive; also: potency is read from the fitted curve at half-maximal effect; nearly all actives have a fitted effect of over 60% in size). Summed up:
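Luminescent read-out of luciferin formed by 5 nM human CYP2D6 demethylating 30 uM Luciferin-ME EGE (Km level) over 60 min at room temperature after NADPH regeneration addition. Data normalized to full inhibition by 1.43 uM quinidine.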

The target in assay [16] is Peroxisome proliferator-activated receptor delta (Homo sapiens) (UniProt Q03181). Nature of the assay: qHTS assay for small molecule agonists of peroxisome proliferator-activated receptor delta signaling (AID 588534).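 Also: 0% = DMSO basal wells and 100% = positive control agonist at 10 µM.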 Summed up: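 Agonist-mode qHTS; reporter cells, 5 hrs 37 C pre-incubation; compound titration, 18 hrs 37 C; CCF4 dye, 2 hrs RT; fluorescence read. EC50/efficacy via Hill fit.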
Sequence of Peroxisome proliferator-activated receptor delta (Homo sapiens) (Q03181 whole entry, looked up): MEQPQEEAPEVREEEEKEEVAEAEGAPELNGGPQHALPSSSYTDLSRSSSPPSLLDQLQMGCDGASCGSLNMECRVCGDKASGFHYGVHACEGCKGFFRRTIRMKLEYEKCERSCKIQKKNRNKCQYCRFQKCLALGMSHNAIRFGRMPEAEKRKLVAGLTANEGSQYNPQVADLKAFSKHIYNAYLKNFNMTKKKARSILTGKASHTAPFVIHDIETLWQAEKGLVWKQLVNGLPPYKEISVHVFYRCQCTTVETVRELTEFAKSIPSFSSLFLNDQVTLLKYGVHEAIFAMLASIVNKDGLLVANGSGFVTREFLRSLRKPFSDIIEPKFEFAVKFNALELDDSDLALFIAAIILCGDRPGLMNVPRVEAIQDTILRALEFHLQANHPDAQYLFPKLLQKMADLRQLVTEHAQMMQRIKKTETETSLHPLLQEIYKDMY

Sequence of Cytochrome P450 3A4 (Homo sapiens) (P08684 whole entry, looked up): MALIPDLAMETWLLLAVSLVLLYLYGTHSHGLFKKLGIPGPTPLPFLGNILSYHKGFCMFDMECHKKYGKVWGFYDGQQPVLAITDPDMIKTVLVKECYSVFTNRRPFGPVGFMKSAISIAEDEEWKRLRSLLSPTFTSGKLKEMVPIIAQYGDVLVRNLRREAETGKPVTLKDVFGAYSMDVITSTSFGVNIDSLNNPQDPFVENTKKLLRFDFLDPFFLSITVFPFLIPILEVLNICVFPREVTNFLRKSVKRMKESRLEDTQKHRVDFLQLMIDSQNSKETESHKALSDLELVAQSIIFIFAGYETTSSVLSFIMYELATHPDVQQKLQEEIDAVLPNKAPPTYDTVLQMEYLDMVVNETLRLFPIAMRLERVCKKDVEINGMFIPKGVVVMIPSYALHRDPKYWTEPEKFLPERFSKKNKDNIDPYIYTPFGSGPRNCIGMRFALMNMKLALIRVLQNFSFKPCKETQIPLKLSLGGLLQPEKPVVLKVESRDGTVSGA
Sequence of Glutathione peroxidase 1 (Homo sapiens) (P07203 whole entry, looked up): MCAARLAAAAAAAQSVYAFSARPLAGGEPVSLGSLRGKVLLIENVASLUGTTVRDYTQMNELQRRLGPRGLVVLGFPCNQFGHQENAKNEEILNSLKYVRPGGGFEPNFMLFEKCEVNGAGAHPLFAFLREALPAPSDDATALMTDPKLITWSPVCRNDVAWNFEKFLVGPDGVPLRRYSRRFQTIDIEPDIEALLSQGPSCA
Sequence of Cytochrome P450 2D6 (Homo sapiens) (P10635 whole entry, looked up): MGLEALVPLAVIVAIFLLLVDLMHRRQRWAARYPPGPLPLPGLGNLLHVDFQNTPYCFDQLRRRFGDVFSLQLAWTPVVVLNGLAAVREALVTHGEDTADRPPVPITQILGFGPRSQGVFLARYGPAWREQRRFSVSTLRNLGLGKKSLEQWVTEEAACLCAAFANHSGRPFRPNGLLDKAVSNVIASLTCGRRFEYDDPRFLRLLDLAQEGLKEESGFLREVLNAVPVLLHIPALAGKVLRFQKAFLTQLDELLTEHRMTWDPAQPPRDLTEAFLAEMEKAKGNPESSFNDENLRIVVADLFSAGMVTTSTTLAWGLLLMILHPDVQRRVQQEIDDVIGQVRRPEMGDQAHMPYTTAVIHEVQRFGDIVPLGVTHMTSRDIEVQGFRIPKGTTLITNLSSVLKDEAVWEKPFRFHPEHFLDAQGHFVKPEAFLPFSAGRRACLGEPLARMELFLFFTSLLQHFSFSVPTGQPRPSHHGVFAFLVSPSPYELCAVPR
Sequence of Phospholipid hydroperoxide glutathione peroxidase GPX4 (Homo sapiens) (P36969 whole entry, looked up): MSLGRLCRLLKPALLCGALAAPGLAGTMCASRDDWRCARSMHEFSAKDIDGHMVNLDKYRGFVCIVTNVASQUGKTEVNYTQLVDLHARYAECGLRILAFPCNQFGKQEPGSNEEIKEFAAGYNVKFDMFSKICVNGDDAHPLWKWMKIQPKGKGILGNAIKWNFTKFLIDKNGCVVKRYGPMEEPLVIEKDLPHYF
Sequence of Cytochrome P450 2C9 (Homo sapiens) (P11712 whole entry, looked up): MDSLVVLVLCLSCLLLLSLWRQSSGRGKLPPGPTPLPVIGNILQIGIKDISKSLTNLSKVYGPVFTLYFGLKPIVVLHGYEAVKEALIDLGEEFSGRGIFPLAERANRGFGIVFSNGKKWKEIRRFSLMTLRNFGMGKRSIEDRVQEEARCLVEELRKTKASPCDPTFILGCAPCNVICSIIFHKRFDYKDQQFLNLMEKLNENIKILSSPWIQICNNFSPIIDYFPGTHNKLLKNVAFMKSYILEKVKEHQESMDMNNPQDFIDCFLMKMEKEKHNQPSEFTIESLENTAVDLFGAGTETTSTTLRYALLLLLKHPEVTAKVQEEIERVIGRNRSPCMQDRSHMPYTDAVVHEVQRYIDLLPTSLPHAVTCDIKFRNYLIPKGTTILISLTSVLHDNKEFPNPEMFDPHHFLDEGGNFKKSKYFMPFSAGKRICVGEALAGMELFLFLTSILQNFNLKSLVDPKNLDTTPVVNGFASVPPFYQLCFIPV

As to `COc1cc([C@@H]2c3cc4c(cc3C(O[C@@H]3O[C@@H]5CO[C@@H](c6cccs6)OC5[C@H](O)[C@H]3O)C3COC(=O)[C@@H]32)OCO4)cc(OC)c1O` (stereo not given in full), the Potency in assay [1] is 1 µM (active); in assay [3] it was 0.0482 µM (active); in [5] it was 0.0429 µM (active). In [2], the Potency entry is “inactive”. In addition, the activity change, negative = inhibition in assay [4] is -95.7%.

As for `CC1(COc2ccc(N3CCC(Oc4ccc(OC(F)(F)F)cc4)CC3)cc2)Cn2cc([N+](=O)[O-])nc2O1` (stereo not given), the Potency entry in assay [1], in assay [6] and in assay [7] was “inactive” in each case.

Take `CC(C)OC(=O)[C@H](C)N[P@](=O)(CO[C@H](C)Cn1cnc2c(N)ncnc21)Oc1ccccc1`: the Potency in [1] was 0.891 µM (active); in assay [3], 0.0108 µM (active); in assay [5] it was 0.0096 µM (active). Also, the Potency result in assay [2], in assay [7], in assay [8], in [9], in [10] and in [11] was “inactive” each time. Further, in assay [4], the activity change, negative = inhibition is -96.1%.

As to `CC1(C)C(/C=C/C=C/C=C/C=C2/N(CCCCS(=O)(=O)O)c3ccc4ccccc4c3C2(C)C)=[N+](CCCCS(=O)(=O)[O-])c2ccc3ccccc3c21`, the Potency entry in assay [1], in assay [6], in assay [7] and in assay [8] was “inactive” in each case.

As to `Nc1nc(Cl)nc2c1ncn2C1CC(O)C(CO)O1` (stereo not given), the Potency in assay [1] was 11.2 µM (active); in assay [3] it was 19.2 µM (active); in assay [5] it was 19.2 µM (active). Moreover, the Potency entry in assay [6], in [7] and in assay [8] was “inactive” each time.

In the case of `CCOc1ccc2c(c1)C(C)=CC(C)(C)N2`, the Potency is 2 µM (active) in [12]; 15.8 µM (active) in assay [13]; 2.51 µM (active) in assay [15]; 31.2 µM (active) in assay [3]; 55.5 µM (active) in assay [5]. Moreover, the Potency entry in [14], in [1], in [6], in assay [7] and in assay [8] was “inactive” each time. Also, in [16], the compound was classed as inactive.

On to `C=C1/C(=C\C=C2/CCC[C@]3(C)[C@@H]([C@H](C)CCCC(C)(C)O)CC[C@@H]23)C[C@@H](O)C[C@@H]1O`, for which the Potency result in [1], in assay [6], in assay [7] and in assay [8] was “inactive” in each case.

In the case of `Nc1nc(-n2cc(C(=O)O)c(=O)c3cc(F)c(N4CC(O)C4)c(Cl)c32)c(F)cc1F`, the Potency result in assay [1], in [6], in [7] and in [8] was “inactive” each time.

Consider `C[C@@H](c1nc(-c2ccc(C#N)cc2)cs1)[C@](O)(Cn1cncn1)c1cc(F)ccc1F`, for which, in assay [6], the Potency result is “inactive”. Moreover, the Potency in assay [2] was 10 µM (active).

With `S=C1SCN(Cc2ccccc2)CN1Cc1ccccc1`, the Potency in assay [6] is 35.5 µM (active).

(Values after PubChem BioAssay (NCATS).)
